# ALR H2O2 inh: blocks human ALR sulfhydryl oxidase activity. P55789. purified ALR, DTT oxidation, H2O2 HRP-luminol luminescence. inhibition, % (concentration not given with the values). 3.8% of 290,000 active. AID 485317;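 active = mean replicate inhibition above about 79%, with every replicate also reaching it, limit read from the data; inconclusive = only one of the two criteria met; inactive = mean below limit and not every replicate reaching it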
# Target sequence (P55789 whole entry, looked up): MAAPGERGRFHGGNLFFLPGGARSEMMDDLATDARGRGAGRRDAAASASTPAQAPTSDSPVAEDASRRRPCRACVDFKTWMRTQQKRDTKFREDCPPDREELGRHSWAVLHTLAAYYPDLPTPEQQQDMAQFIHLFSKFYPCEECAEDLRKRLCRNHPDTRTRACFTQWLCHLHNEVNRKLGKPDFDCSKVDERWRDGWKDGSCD
# HIF act: HIF pathway transcriptional activation; U2OS HRE-luciferase reporter, luminescence; normalized: DMSO 0%, desferrioxamine 100%; activation, % at 7.5 µM (by protocol); 0.32% of 300,000 active;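 active = mean activation of at least 10% of the iron chelator positive control signal, with at least half of replicates also reaching 10%; inconclusive = mean and replicate majority disagree about reaching 10%; inactive = mean and most replicates under 10%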
# PfM18AAP inh-1: PfM18AAP enzyme inhibition; recombinant PfM18AAP, H-Glu-NHMec fluorogenic cleavage; inhibition, % at 7.35 µM; 1.2% of 290,000 active; AID 1822;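 active = inhibition above the campaign mean inhibition over all tested compounds plus 3 SD, cut at about 28% in these data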;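 also: 0% = plate median of test compound wells and 100% = 2 mM ZnCl2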
# SUMO Mot1 rescue: SUMOylation pathway inhibition by Mot1-301 growth rescue. S. cerevisiae Mot1-301 growth rescue, ATP luminescence, 38.5C; percent above DMSO median, 100 means doubled. AID 2716. growth rescue, % at 18.8 µM. 1% of 320,000 active;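 active = every valid replicate shows activation above 250% relative to neutral control wells; inactive = the rest, any valid replicate at or below 250%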;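 also: OY570 slx delta 5 strain wells were the positive control but not used for scaling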
# PfM18AAP inh-2: PfM18AAP inhibition, confirmation; inhibition, % at 7.35 µM; shares compounds with PfM18AAP inh-1; AID 2170; 28% of 2,400 active; recombinant PfM18AAP, H-Glu-NHMec fluorogenic cleavage;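 active = mean inhibition over replicate wells above the hit cutoff set for the earlier primary screen, cut at about 29% in these data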;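 also: 0% = median of test compound wells and 100% = 2 mM ZnCl2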
# CTSL1 counter: counter-screen for PFM18AAP inhibitors: confirmation of human cathepsin L inhibitors. purified cathepsin L1, Z-Leu-Arg-MCA fluorescence. inhibition, % at 5.96 µM. shares compounds with PfM18AAP inh-1. 2,400 tested, under 10 active. AID 2178;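 active = average inhibition across replicates above the hit cutoff set in the earlier primary screen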;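 also: 0% = median of test compound wells and 100% = Z-Phe-Ala-diazomethylketone 1 µM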
# Target sequence (P07711 whole entry, looked up): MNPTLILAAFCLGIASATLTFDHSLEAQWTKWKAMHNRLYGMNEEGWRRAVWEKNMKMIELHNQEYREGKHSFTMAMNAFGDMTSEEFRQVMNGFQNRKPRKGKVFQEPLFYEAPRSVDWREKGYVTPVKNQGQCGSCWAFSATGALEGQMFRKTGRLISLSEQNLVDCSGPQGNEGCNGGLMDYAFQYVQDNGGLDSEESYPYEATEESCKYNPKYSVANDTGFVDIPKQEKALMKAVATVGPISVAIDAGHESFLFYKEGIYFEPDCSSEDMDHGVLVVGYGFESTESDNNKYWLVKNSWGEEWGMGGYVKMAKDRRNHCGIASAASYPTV
# * hit, by the source's call; ? = inconclusive; . = not tested or not shown. Compounds with a hit are over-represented: about 5.3% of the library has one in this group of screens.
SMILES,ALR H2O2 inh,HIF act,PfM18AAP inh-1,SUMO Mot1 rescue,PfM18AAP inh-2,CTSL1 counter
COc1ccc2cc(CN(Cc3ccco3)Cc3nnnn3C3CCCCC3)c(=O)[nH]c2c1,0,0,35*,-13,-37,-4
CC(C)(C)c1ccc(OCCC(=O)NCC(c2cccs2)N2CCOCC2)cc1 (stereo not given),1,-5,.,-16,.,.
CNC(=O)c1c(C)nn(-c2ccc(F)c(Cl)c2)c1-c1cc(C)on1,.,0,-9,34,.,.
O=C1CSC(=S)N1N=C1CCCCCC1,61,.,39*,-32,1,-1
NS(=O)(=O)c1ccc(NC(=S)NC2CCCCC2)cc1,-4,.,43*,-21,-4,1
O=C(CC1CCCC1)Nc1ccc2c(c1)CCC2,-4,2,46*,8,-30,-5
CC(C)CC1(C)NC(=O)N(CC(=O)Nc2ccccc2Br)C1=O (stereo not given),1,.,.,11,.,.
O=C1CCCCCCC1Sc1ccccc1[N+](=O)[O-] (stereo not given),.,0,38*,4,-48,0
C/C(=N\Nc1ncc(Cl)cc1Cl)c1ccc(N2CCOCC2)cc1,38,0,52*,-16,5,1
O=C(Nn1cnnc1)c1ccccc1CCc1ccccc1,3,0,42*,.,35*,-1
O=C(Nc1ccccc1C(F)(F)F)c1ncn[nH]1,-10,0,59*,-8,57*,1
CCOC(=O)Cn1nc(C)c2c1CCCC2=O,-19,-1,-14,11,.,.
Cc1cc(NC(=O)CSCC(=O)N(c2cccc(Cl)c2)C(C(=O)NC2CCCCC2)c2ccc(O)c(O)c2)no1 (stereo not given),99*,-1,57*,1,43*,0
COC(=O)/C(=C/c1c[nH]c2ccccc12)NC(C)=O,30,0,0,-4,.,.
CCOC(=O)N1CCC(N2CCN(c3ccccc3)CC2)CC1,55,0,-8,-15,.,.
O=C(NNS(=O)(=O)c1ccc([N+](=O)[O-])cc1)c1ccc([N+](=O)[O-])cc1,-4,1,35*,6,15,-7
CCC(C)[C@H](NC(=O)N1CC(=O)Nc2ccccc21)C(=O)N[C@H](C(=O)O)c1ccccc1 (stereo not given in full),.,0,-3,2,.,.
O=C(Cc1ccccc1)NCC(=O)N1CCC2(CC1)NCCc1[nH]cnc12,.,1,-6,14,.,.
CC(C)n1cnc2cc(NCc3nc4ccccc4n3C)ccc21,53,2,-3,0,.,.
COc1cccc(NC(=O)Nc2cccc(C(=O)O)c2)c1,-2,-3,-3,-4,.,.
CC1CCN(c2ccc(/C=N\Nc3nncn3N)cc2[N+](=O)[O-])CC1,-30,.,53*,-15,-18,-4
COc1ccc(-c2nc(N)n[nH]2)cc1OC,3,0,-13,11,.,.
COc1ccc(C(=O)n2cnnc2N)cc1,5,-1,48*,172,61*,1
Cc1oc(-c2ccc3c(c2)OCCO3)cc1C(=O)NC(CCC(=O)O)C(=O)O (stereo not given),21,1,38*,-16,-12,8
CC(=Nc1ccc(O)cc1)c1sc2ccccc2c1O,-2,1,55*,6,-39,3
SMILES,ALR H2O2 inh,HIF act,PfM18AAP inh-1,SUMO Mot1 rescue,PfM18AAP inh-2,CTSL1 counter
Cc1cccc(NC(=S)NC(C)(C)CC(C)(C)C)c1,-8,0,-10,274,.,.
CCOc1ccc(C(C)=O)cc1CSC(=N)N,69,0,1,-7,.,.
O=C(Nc1ccc(F)cc1)C1CCCN(S(=O)(=O)c2ccc3[nH]c(=O)ccc3c2)C1 (stereo not given),-4,0,7,315,.,.
CC(C)Sc1nc2ccccc2n2cnnc12,99*,-1,9,10,.,.
Cc1onc(-c2ccccc2Cl)c1C(=O)OCC(=O)N1CCCCC1,-16,.,.,9,.,.
O=C(NNc1cccc(Cl)n1)C(F)(F)F,47,0,27,9,.,.
S=C(Nc1ccc(Oc2ccccc2)cc1)N(CCCN1CCOCC1)Cc1ccccn1,-4,1,-5,7,.,.
CCOC(=O)N1CCN(S(=O)(=O)c2ccc(C(=O)NNc3nc4c(C)cccc4s3)cc2)CC1,58,0,38*,1,-16,5
O=C(CNC(=O)c1ccccn1)N=Nc1c(O)[nH]c2ccccc12,.,0,51*,-2,28,0
CCn1c(C)nc2cc(C(=O)N/N=C/c3ccc(O)c(O)c3O)ccc21,.,0,47*,.,38*,1
Cc1cccc(NC(=S)Nn2cnnc2)c1C,4,0,72*,-12,69*,0
COc1ccc(C2SCC(=O)N2c2ccccc2)cc1 (stereo not given),.,-1,-15,2,.,.
CCC(C)(C)NC(=O)C(c1ccc(F)cc1)N(CCOC)C(=O)CCC(=O)Nc1nccs1 (stereo not given),0,0,-2,-5,.,.
Cc1ccc(/C=C/C(=O)Nc2nn[nH]n2)o1,28,0,51*,67,14,6
Oc1[nH]c2ccccc2c1N=Nc1c(F)c(F)c(Cl)c(F)c1F,-4,1,2,-3,.,.
COc1ccc(CN(C)Cc2c(O)ccc3ccccc23)cc1,50,2,47*,-18,-64,-2
CC(=O)Nc1ccc(C(=O)N/C(=C/c2ccccc2)C(=O)NCc2ccco2)cc1,17,-1,-1,8,.,.
Cc1cccc(NC(=S)NNC(=O)c2ccccc2Br)c1,?,3,5,-15,.,.
Cc1cc(C(=O)Nc2sc3c(c2C#N)CCC3)no1,14,3,7,15,.,.
O=C(/C=C1\SC(=O)NC1=O)Nc1ccc(F)cc1,97*,0,36*,-2,-56,7
COc1cc(/C=N/NC(=S)Nc2cccc(S(=O)(=O)N(C)C)c2)cc(OC)c1O,.,0,43*,12,26,-1
Cc1cccc(OCc2nnc(SCC(=O)Nc3cc(C)on3)n2C)c1,-3,0,-1,-8,.,.
O=C(Nc1cccc(C(F)(F)F)c1)Nn1cnnc1,-5,0,70*,15,64*,0
CN1CCC(N(C)S(=O)(=O)c2ccc(NC(=O)COc3cccc(C(F)(F)F)c3)cc2)CC1,0,0,.,-6,.,.
COc1ccc(C(=O)NCc2ccc3[nH]c(C)cc3c2)cc1OC,.,0,-8,-13,.,.
CSc1nc2oc3c(c2c2nncn12)CC(C)(C)SC3,13,0,32*,7,-6,-10

# Compound activity as filed in PubChem.
